TRHR ag = agonists of human TRH receptor | TRHR cells, calcium flux fluo-8, FDSS agonist mode | 0.18% of 360,000 active | activation, % at 2 µM
Target sequence (P34981 whole entry, looked up): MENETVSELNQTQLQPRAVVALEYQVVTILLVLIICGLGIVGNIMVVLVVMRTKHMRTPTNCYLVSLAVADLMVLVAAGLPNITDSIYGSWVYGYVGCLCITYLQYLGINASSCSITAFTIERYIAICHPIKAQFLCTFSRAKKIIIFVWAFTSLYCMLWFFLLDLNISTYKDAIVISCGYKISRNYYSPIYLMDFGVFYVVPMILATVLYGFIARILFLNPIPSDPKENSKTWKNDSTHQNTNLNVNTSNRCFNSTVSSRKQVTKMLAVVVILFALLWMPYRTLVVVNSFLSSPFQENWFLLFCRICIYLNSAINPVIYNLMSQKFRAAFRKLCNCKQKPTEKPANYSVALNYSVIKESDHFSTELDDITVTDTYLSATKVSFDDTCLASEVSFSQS
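In this calcium-flux screen, cells bearing human TRHR are dye-loaded with fluo-8, baselined for 10 cycles, then exposed to library compounds; positive kinetic calcium responses during the agonist phase mark hits, with TRH as control.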
D1 antag = blocks dopamine activation of the human D1 receptor. HEK293 TREx D1 cells, calcium flux, dopamine EC80; active compounds read low. activity change, negative = inhibition, % at 10 µM. 3.2% of 360,000 active. AID 504652; in the data active means activity change below about -30%
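Antagonism measured as reduced calcium response to an EC80 dopamine addition following 180 s compound pre-read; cells were inducible HEK293 Trex D1 plated overnight at 30 C, read kinetically at 1 cycle/sec.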
D1 ag = activates the human D1 dopamine receptor; P21728; HEK293 T-REx D1 cells, calcium flux, agonist mode; activation, % at 2 µM; 1% of 360,000 active; AID 504660
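Inducible HEK293 T-REx D1 cells, force-coupled to calcium signalling, were plated at 4000 cells/well with tetracycline and held overnight at 30 C. After no-wash calcium dye loading, compound-evoked calcium rise over 180 s flagged agonists.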
TRHR enhancer = allosterically enhances the human TRH receptor; TRHR cells, fluo-8 calcium fluorescence, EC20 TRH enhancement; enhancement, % at 2 µM; P34981; 0.66% of 360,000 active; in the data active means enhancement above about 30%
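Enhancer read-out: after compound pinning and an initial kinetic agonist-mode read, an EC20 of TRH (10 nM final) was injected and fluo-8 calcium signal (Ex 480/Em 530) followed at 1 s/cycle for 100 cycles in TRHR-expressing cells.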
D1 potentiator = enhances dopamine response at the human D1 receptor; HEK293 TREx D1 cells, calcium flux, dopamine EC20 potentiation; potentiation, % at 10 µM; 0.036% of 360,000 active; in the data active means potentiation above about 30%
Numbers stand for hits; - = inactive; . = not tested or not shown; ! = not active in a repeat. Most compounds without a hit are left out; they make up all but 4.6% or so of the library. Unless noted, no stated cut-off is given here; in the data, active means activation above about 30%; inactive means the rest.

SMILES	TRHR ag	D1 antag	D1 ag	TRHR enhancer	D1 potentiator
C/C(=N/NC(=O)c1ccc2c(c1)OCCO2)c1ccc([N+](=O)[O-])cc1	-	-52	-	-	-
COc1ccc(C(=O)NCCSc2c(C)[nH]c3ccccc23)cc1	-	-	-	-	-
O=C(N/N=C/c1ccc(OC(=O)c2ccccc2)cc1)c1cccnc1	-	-	-	-	-
COc1ccc(NC(=S)N2CCN(Cc3ccccc3)CC2)cc1	-	-	-	33	-
COc1ccc(N2C(=O)C3NN=C(C(=O)OCc4ccccc4)C3C2=O)cc1 (stereo unspecified)	-	-	-	-	-
CCCCNC(=O)Cc1ccc(Br)cc1	-	-	-	-	-
NC(=O)NCc1ccccc1Cl	-	-38	-	-	-
COc1ccc(NC(=O)NNS(=O)(=O)c2ccc(Br)cc2)cc1	-	-	-	-	-
CCOC(=O)C1CCCN(C(=O)c2cc(-c3ccc(C)cc3)on2)C1 (stereo unspecified)	-	-49.0	-	-	-
C#CCOCCOCCOCCNc1nc(N2CCN(C(=O)CCCCCCCCCCNC(=O)[C@H]([C@@H](C)CC)n3cc(CCCCCN)nn3)CC2)nc(N2CCN(C(=O)CCCCCCCCCCNC(=O)[C@@H]([C@H](C)O)n3cc(C)nn3)CC2)n1	-	-	156	-	55
Cc1ccc(NC(=O)c2ccc(S(=O)(=O)N3CCC(C)CC3)cc2)cc1	-	-39	-	-	-
COc1ccc(/C=C(\NC(=O)c2ccccc2)C(=O)NCc2ccco2)cc1	-	-31	-	-	-
COc1cc(C)c(Cl)cc1S(=O)(=O)N1CCCC1	-	-34.4	-	-	-
COc1cc(-c2nnc3n(CCc4ccccc4)c(=O)c4ccccc4n23)cc(OC)c1OC	-	-	-	-	-
CCOc1ccc(CNC(=O)c2ccc(-c3nc(CS(=O)(=O)c4ccccc4)c(C)o3)cc2)cc1	-	-	-	-	-
COc1cccc(C(=O)Nc2ccc(C(=O)O)cc2)c1	-	-	-	-	-
Cc1ccc(OCC(=O)Nn2c(C)nc3ccccc3c2=O)c(C(C)C)c1	-	-	35	-	-
Cc1ccc(NC(=O)c2ccc(CSc3nnc(C)s3)cc2)cc1	-	-	125	-	35
COc1ccc(-n2c(=O)c3ccc(C(=O)NCc4ccc(C)cc4)cc3n(Cc3ccc(C)cc3)c2=O)cc1	-	-	-	-	-
COc1ccc(OC)c2c1C(=O)c1ccccc1C2=O	35	-	31	-	-
O=C(Cc1coc2cc3c(cc12)CCC3)NC1CCCCCCC1	-	-50.9	-	-	-
O=c1oc2ccc3ccccc3c2cc1-c1nnc(Nc2ccccc2)s1	-	-	-	-	-
CCOC(=O)C1CCCN(C(=O)c2ccc3c(c2)NC(=O)C(N2CCOCC2)S3)C1 (stereo unspecified)	-	-30.7	-	-	-
COc1ccc(NC(=O)[C@@]2(CC(=O)O)CC(/C=C/c3ccccc3)=NO2)cc1	-	-	-	-	-
O=C(NC1CCCC1)c1cccc2c1C(=O)c1ccc(N3CCCCC3)cc1S2(=O)=O	-	-	-	-	-
SMILES	TRHR ag	D1 antag	D1 ag	TRHR enhancer	D1 potentiator
Cc1ccc(C(CC(=O)c2ccc(Cl)cc2)C(=O)O)cc1 (stereo unspecified)	-	-	-	-	-
O=C(NCCN1CCN(c2ccccc2)CC1)Nc1ccccc1Cl	-	-	-	-	-
COc1ccc(-c2cc([N+](=O)[O-])ccc2OCC(=O)N(C)CC(=O)Nc2ccc(C)cc2)cc1	-	-	-	-	-
CCN1C(=O)C(O)(C2COC(C)(C)CC2=O)c2cc(Br)ccc21 (stereo unspecified)	-	-	-	-	-
CC(=O)c1ccc(NC(=O)CO/N=C(\C)c2cccs2)cc1	-	-36	-	-	-
CC(=O)c1ccc(N2CCN(C(=O)Nc3ccc(Cl)cc3)CC2)cc1	-	-51	-	-	-
COc1ccc(C)cc1NC(=O)c1ccccc1NS(=O)(=O)c1ccc(Cl)s1	-	-31	-	-	-
CCOc1ccc(NC(=S)NCc2cccnc2)cc1	-	-	-	-	-
Cc1ccc(C(=O)Nc2ccc(S(=O)(=O)N3CCOCC3)cc2)cc1	-	-	-	-	-
Cc1cccc(N2CCN(C(=O)c3ccc4nc[nH]c4c3)CC2)c1C	-	-46	-	-	-
CC(OC(=O)c1cccc(S(=O)(=O)Nc2cccc(C(F)(F)F)c2)c1)C(=O)Nc1ccc2c(c1)OCCO2 (stereo unspecified)	-	-36.1	-	-	-
Cc1ccccc1N1CC(C(=O)Nc2ccc(S(=O)(=O)N3CCCCC3)cc2)CC1=O (stereo unspecified)	-	-	-	35	-
Cc1ccc(C(=O)N2CCN(c3ccc(N4CCOCC4)nn3)CC2)cc1	-	-32	-	-	-
COc1ccc(S(=O)(=O)c2nnn(-c3cc(Cl)c(OC)cc3OC)c2C)cc1	-	-	61	-	-
COc1ccc(OC)c(NC(=O)COc2coc(CN3CCc4ccccc43)cc2=O)c1	-	-36	-	-	-
Cc1onc(-c2ccccc2)c1C(=O)NNC(=O)c1ccccc1	-	-	-	-	-
CCOc1ccc(NC(=O)CC2C(=O)N(c3ccccc3)C(=O)N2Cc2ccc3c(c2)OCO3)cc1 (stereo unspecified)	-	-50.9	-	-	-
O=C(CSc1ncc(-c2ccc(F)cc2)n1Cc1ccco1)Nc1nccs1	-	-	-	-	-
CCC(=O)/C=C1/Sc2ccccc2N1CC	-	-	-	-	-
CCCCCCSc1ccc(-c2nc3ccc(C)cn3c2NCc2ccccc2)cc1OC	-	-	-	-	-
O=C(NC1=NCCS1)c1cc(-c2ccccc2)nn1-c1ccccc1	-	-47	-	-	-
O=C(/C=C/c1ccc(Cl)cc1Cl)NCCSCc1ccccc1	-	-46	-	-	-
COc1cccc(NC(=S)N2CCCN(Cc3ccc(F)cc3)C2)c1	-	-41	-	-	-
CCCCc1cc(=O)oc2cc(OCC(=O)NCc3ccccn3)ccc12	-	-42	-	-	-
O=C(CN1C(=O)C2C3C=CC(C3)C2C1=O)NCc1ccco1 (stereo unspecified)	-	-	-	-	31
SMILES	TRHR ag	D1 antag	D1 ag	TRHR enhancer	D1 potentiator
O=C(Nc1ccc(Cl)cc1)N1CCN(c2ccccc2)CC1	-	-	-	-	-
CCc1ccccc1NC(=O)c1cc(S(=O)(=O)N2CCc3ccccc32)cn1C	-	-	-	-	-
Cc1ccnc(NC(=O)c2cccc3ccccc23)c1	-	-	-	-	-
CCOC(=O)Cn1cnc2c(cnn2-c2ccc(Cl)cc2)c1=O	-	-49	-	-	-
C=CCOc1ccc(/C(O)=C2/C(=O)C(=O)N(CCCn3ccnc3)C2c2cccs2)cc1 (stereo unspecified)	-	-52.1	-	-	-
COc1ccc(CNc2nc(-c3cccnc3)nn2S(C)(=O)=O)cc1	-	-31	-	-	-
O=C(NC(=S)NNC(=O)c1ccc(Cl)cc1Cl)c1cccnc1	-	-	-	-	-

Screens as filed in PubChem BioAssay.
